# Bioassay records as filed in PubChem BioAssay.
# Only some compounds are listed: those with a hit (about 19% of all), similar ones and a draw of the others.
# HT1080 IDH1KD tx – toxicity to HT-1080 IDH1 knockdown cells (counter line); HT-1080 IDH1 knockdown viability, ATP luminescence, 48 h; Potency, µM (highest dose often 46.1 µM), without a hit: at the highest dose activity, negative = toxicity, usual class: cytotoxic; 360,000 compounds, 2% hits;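 note: potency is the fitted concentration of half-maximal effect; 0% = DMSO wells and -100% = cell-free medium wells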
#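 IDH1KD HT-1080 cells, 750/well, RPMI + 5% FBS; compound pinned after 2 h settling; 48 h, 37 °C; CellTiter-Glo luminescence; % activity normalised to DMSO and no-cell wells; curves fitted, classed by r2 and efficacy.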
# HT1080-NT tox – kills 2HG-producing HT-1080-NT fibrosarcoma cells. HT-1080-NT fibrosarcoma viability, CellTiter-Glo ATP luminescence, 48 h. Potency, µM (series often up to 46.1 µM), without a hit: at the highest dose activity, negative = less viability, usual class: cytotoxic. 360,000 compounds, 1.6% hits. AID 686970;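 note: NT is the 2HG producing partner of a matched IDH1 knockdown line; potency is the fitted concentration of half-maximal effect; 0% = DMSO-treated cells and -100% = media-only wells without cells; nearly all actives have a fitted effect of over 55% in size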
#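 Luminescent CellTiter-Glo readout after 48 hours of compound exposure at 37 degrees C defined viability of HT-1080-NT cells. Activity was normalized to DMSO wells and cell-free media wells; concentration-response curves were fitted and assigned curve classes.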
# TDP1 cell CPT – growth inhibition of DT40 Tdp1-/-;hTDP1 cells with camptothecin (screen for TDP1 inhibitors). Potency, µM (doses to about 46.2 µM), for inactives: at the highest dose activity change, negative = growth inhibition, actives largely listed as inhibitors. 420,000 compounds, 12% hits. chicken DT40 Tdp1-/-;hTDP1 cells + 20 nM CPT, ATP luminescence, 48 h; note: potency is the fitted concentration of half-maximal effect; nearly all actives have a fitted effect of over 55% in size
#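 Chicken DT40 Tdp1-/- cells stably complemented with human TDP1 were seeded at 400 cells/well in medium containing 20 nM camptothecin, exposed to pin-transferred compounds, and grown at 37 °C for at least 48 hr. Viability was read as ATP luminescence.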
# DT40 TDP1 no CPT – qHTS for Inhibitors of human tyrosyl-DNA phosphodiesterase 1 (TDP1): qHTS in cells in absence of CPT; Potency, µM (doses to about 46.2 µM), for the others: at the highest dose activity change, negative = growth inhibition, most hits filed as inhibitors; DT40 Tdp1-/- hTDP1 cells, no CPT, ATP luminescence, 48 h; 420,000 compounds, 15% hits; note: potency is the fitted concentration of half-maximal effect; nearly all actives have a fitted effect of over 55% in size
#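 Growth of hTDP1-complemented DT40 Tdp1-knockout cells is measured by ATP luminescence after at least 48 hr compound exposure at 37 °C, with DMSO substituting for the 20 nM CPT used in the parallel screen.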
# IL-1B inflam inh – inhibitors of inflammasome signaling (IL-1 beta secretion) | THP-1 LPS/ATP IL-1B secretion, AlphaLISA, 16 h; active compounds read low | activity change, % at 57.5 µM | 360,000 compounds, 4.7% hits | AID 743279; in the data active = activity change below about -50%; inconclusive = mostly about -30% to -49%
#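 Secreted IL-1B measured by AlphaLISA bead assay after 16 h compound exposure of THP-1 cells; compounds (final up to 57.5 uM) added 1 h before LPS (250 ng/mL) and ATP (1.25 mM) stimulation; lower signal means less secretion.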
# Numbers without * were called inactive; ? = inconclusive; nt = not tested or not shown; [ ] = another dose, or the depositor's remark. Unless noted, calls come from the whole dose curve; as a rule, active = well fitted curve in the direction sought with a large enough effect; inconclusive = small, poorly fitted or top-dose-only effect, or another doubt; inactive = no such curve, though single readings can be large; an effect the other way counts as inactive or inconclusive. Unless noted, % is set by controls: 0 for no effect and ±100 for the full control effect.
SMILES,HT1080 IDH1KD tx,HT1080-NT tox,TDP1 cell CPT,DT40 TDP1 no CPT,IL-1B inflam inh
COc1ccc(C2=NOC3(CC(=O)N(c4ccc(C)cc4)C3=O)C2)c(OC)c1 (stereo not given),3%,2%,-10%,-1%,-5
CC(C)(C)c1ccc(C(=O)C2CCCN(C(=O)CCn3cncn3)C2)cc1 (stereo not given),-12%,0%,?,?,8
Cc1ccc(S(=O)(=O)N2CCOC2CNC(=O)C(=O)NCCc2ccccc2)cc1 (stereo not given),-19%,0%,?,-21%,-6
COc1c(O)cc2c(=O)oc3c(OC)c(O)cc4c(=O)oc1c2c34,nt,nt,14%[9.04 µM],-3%[9.04 µM],nt
COc1ccc(CCNC(=O)CC(=O)N/N=C\c2ccc(OCC(N)=O)cc2)cc1OC,2%,-2%,18%,-3%,-10
Cc1c(C(=O)N2CCC(C(=O)Nc3ccc(F)cc3)CC2)sc2nc[nH]c(=O)c12,nt,nt,-1%,-9%,nt
O=C(COc1ccc(CNC[C@H]2O[C@@H](n3ccc(=O)[nH]c3=O)[C@H](O)[C@@H]2O)cc1)Nc1ccccn1,20%,12%,0%,9%,4
Cc1nn(C)c2c1c(C(F)(F)F)cc(=O)n2C(C)C(=O)N1CCN(c2ccccc2)CC1 (stereo not given),nt,nt,23µM*,?,nt
COc1ccccc1CNc1nc(NCc2ccc(C(C)C)cc2)c2sccc2n1,18µM*,21µM*,9.2µM*,2.9µM*,-83*
CC(C)Oc1ccc(CNC(=O)c2ccc3nc(SCc4ccc(F)cc4)n(C)c3c2)cc1,nt,nt,-19%,?,nt
CCC(CC)C(=O)N(CCc1ccc(OC)cc1)Cc1nc2ccccc2c(=O)[nH]1,7.1µM*,?,23µM*,21µM*,-54*
CCOc1ccc(N2CC(NC(=O)c3ccc(S(=O)(=O)N4CCOCC4)cc3)CC2=O)cc1 (stereo not given),nt,nt,-7%,?,nt
COc1cc2cc(CCCOC(=O)CCCC(=O)O)oc(=O)c2cc1OC,-5%,0%,2%,0%,18
CC(C)c1ccc(Nc2c(-c3ccccc3O)nc3cnccn23)cc1,nt,nt,?,21µM*,nt
C[C@H](NC(=O)[C@@H]1CSC2c3ccccc3C(=O)N21)C(=O)NC1CCCCC1 (stereo not given in full),-7%,0%,-12%,2%,1
CCC1=[N+](CC(=O)c2ccc(C)cc2)CCn2c(C)ccc21,?,-13%,2.9µM*,2.1µM*,-5
Cc1ccc(NC(=O)c2cnn3c2NC(c2ccccc2)=CC3c2ccccc2)cc1 (stereo not given),nt,nt,10µM*,?,nt
CC(=O)Nc1ccc(NC2CCCCC2NS(=O)(=O)c2ccc(Cl)cc2)cc1 (stereo not given),-1%,-1%,-9%,15%,22
CCOc1nc(Nc2cc(Cl)ccc2OC)nc(OCC)n1,13%,2%,21µM*,?,9
COc1ccccc1N(CC(=O)N1CCN(c2ccc(F)cc2)CC1)S(=O)(=O)c1ccc(C)cc1,5%,1%,26µM*,18µM*,0
Clc1nc(CN2CCCCC2)nc2sc3c(c12)CCC3,-10%,-22%,?,18µM*,nt
COc1cccc(NC(=S)N2CCCN(Cc3ccc(F)cc3)C2)c1,?,0%,-10%,23µM*,-13
CC(C)(C)c1oc(C(=O)O)cc1CN1CCOCC1,14%,25%,3%,-16%,14
O=C(CCC1CCCCC1)Nc1ccc(C(=O)c2ccncc2)cc1,0%,-4%,?,?,-92*
Fc1ccc2nc(Nc3nc4cc5c(cc4s3)OCO5)sc2c1,?,?,?,?,9
SMILES,HT1080 IDH1KD tx,HT1080-NT tox,TDP1 cell CPT,DT40 TDP1 no CPT,IL-1B inflam inh
C/C(=N/NC(=O)COc1cc(C)ccc1C(C)C)C(=O)O,6.5µM*,?,15%,-1%,30
COc1cc(S(=O)(=O)Nc2ccc(C)cc2)ccc1N=Cc1c(C)[nH]n(-c2ccccc2)c1=O,-20%,-13%,9.2µM*,?,?
CN(C)c1ccc(C(O)Cc2nc3ccccc3n2C)cc1 (stereo not given),-17%,-25%,-16%,3%,-54*
O=C(Nc1ccccc1)[C@@H]1CC=C[C@@H]2CCN(C3CC3)C(=O)[C@@H]21,nt,nt,-23%,-6%,nt
CC(C)c1ccc(/C=C/C(=O)n2nnc3ccccc32)cc1,?,?,16µM*,?,-9
COc1cccc(NC(=O)Cn2cc(C=O)c3ccccc32)c1,-14%,-26%,16µM*,26µM*,36
c1ccc(-c2cc(-c3nnc4n3N=C(c3ccc5ccccc5c3)CS4)[nH]n2)cc1,18µM*,?,?,?,-64*
CCCCN1CC(COCc2ccccc2)Oc2cccc(F)c2S1(=O)=O (stereo not given),-4%,-7%,?,?,18
CC(C)(C)NC(=O)CN1CCN(C(=O)CCl)CC1,?,?,23µM*,21µM*,-79*
CC1=CC2=NC(=O)/C(=C\c3cccn3CCOc3ccccc3C)C(=N)N2O1,?,?,21µM*,?,?
Clc1cccc(CN2CCSCC2)c1,2%,8%,-16%,3%,5
CCOC(=O)C1CCN(C(=O)CNS(=O)(=O)c2cccs2)CC1,0%,-1%,-11%,-18%,13
CCOc1ccc(S(=O)(=O)N(CC)CC)cc1NC(=O)CSCc1c(C)noc1C,-5%,0%,?,?,-26
COc1ccc(C2CC(=O)Oc3cc(C)cc(C)c32)cc1 (stereo not given),-23%,-5%,?,?,10
CCCCCC1Nc2cc(C(F)(F)F)c(S(N)(=O)=O)cc2S(=O)(=O)N1 (stereo not given),nt,nt,-1%,-1%,nt
O=C1CC(NNC(=O)c2cccc(F)c2)C(=O)N1 (stereo not given),11%,8%,0%,2%,21
CC(C)(C)c1ccc(NC(=O)COC(=O)c2ccc([N+](=O)[O-])s2)cc1,10%,3%,1%,-27%,24
O=C(NCc1cccnc1)/C(=C/c1ccc(-c2cccc(C(F)(F)F)c2)o1)NC(=O)c1ccccc1,-28%,-15%,13µM*,18µM*,8
CC(=O)Nc1cccc(-c2ccnc3c2CC(C)(C(=O)NCC2CC2)O3)c1 (stereo not given),nt,nt,4.1µM*,2.9µM*,69
Cc1nn(-c2ccccc2)c(C)c1[N+](=O)[O-],4%,5%,-5%,-5%,20
CS(=O)(=O)c1ccc(-c2cnc3c(NC=O)cc(-c4ccsc4)cn23)cc1,-2%,2%,23µM*,18µM*,?
CC(=O)Nc1cccc(OCCCOc2ccc([N+](=O)[O-])cc2)c1,-15%,3%,13µM*,3.7µM*,0
